In the library only some 7.3% were active in any assay of this set; here they are far more common.
Luc counter = counter-screen: inhibitors of Kinase-Glo firefly luciferase; Potency, µM (top dose mostly 38.3 µM), inactives show at the top dose activity change, negative = inhibition, usual class: inhibitors; 0.28% of 200,000 active; Kinase-Glo luciferase, ATP luminescence, 8 min; note: % is set by controls: 0 for no effect and ±100 for the full control effect; nearly all actives have a fitted effect of over 60% in size
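Inhibition of Kinase-Glo luciferase light generation was assessed at 10 uM ATP in pH 7.2 imidazole buffer, with luminescence measured after eight minutes at ambient temperature.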
Rab9 prom act = activates the Rab9 promoter | Huh7 Rab9 promoter-luciferase reporter, luminescence, 24 h | Potency, µM (series often up to 9.22 µM), for inactives: at the top dose activation, negative = inhibition, actives largely listed as activators | 2.8% of 320,000 active | AID 485297; note: % of control where 0% means no effect; nearly all actives have a fitted effect of over 60% in size
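Huh7 cells stably carrying Rab9 promoter–luciferase reporter, plated 1500 cells/well, compound added after 2 h and incubated 24 h at 37 °C; luciferase luminescence then read after 10 min with detection reagent.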
SMN2 splice up = enhancers of SMN2 splice variant expression. Potency, µM (doses to about 46.1 µM), without a hit: at the highest dose activity change, positive = activation, most hits filed as activators. 2.8% of 210,000 active. HEK293 SMN2-luciferase splicing reporter, luminescence, 30-36 h. AID 1458; note: % of control where 0% means no effect; nearly all actives have a fitted effect of over 55% in size
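HEK293 cells carry an SMN2 […]–luciferase reporter in which exon 7 inclusion puts luciferase in frame. Cells were plated 10-12 h before compound addition, then incubated 30-36 h at 37C. ONE-Glo luminescence was read; sodium butyrate at 4.5 mM final served as control.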
NPC1 prom act = activates the NPC1 promoter; AID 485313; Huh7 NPC1 promoter luciferase reporter, 24 h; 2.4% of 320,000 active; Potency, µM (series often up to 9.22 µM), for inactives: at the highest dose activation, most hits filed as activators; note: % of control where 0% means no effect; nearly all actives have a fitted effect of over 60% in size
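Luminescence from an NPC1 promoter-driven luciferase reporter in stably transfected Huh7 cells was measured after 24 h compound treatment at 37 °C, followed by 10 min ambient incubation with luciferase detection reagent.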
FLuc modulator = inhibits or activates purified firefly luciferase, miR-21 counter-screen; P08659; purified FLuc, Km substrates, luminescence inhibition; Potency, µM (top dose mostly 57.5 µM), for inactives: at the top dose activity change, negative = inhibition, actives largely listed as inhibitors; 6.9% of 360,000 active; AID 588342;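 note: plate controls were vehicle for no effect and reference inhibitor for full effect; nearly all actives have a fitted effect of over 55% in size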
Target sequence (P08659 whole entry, looked up): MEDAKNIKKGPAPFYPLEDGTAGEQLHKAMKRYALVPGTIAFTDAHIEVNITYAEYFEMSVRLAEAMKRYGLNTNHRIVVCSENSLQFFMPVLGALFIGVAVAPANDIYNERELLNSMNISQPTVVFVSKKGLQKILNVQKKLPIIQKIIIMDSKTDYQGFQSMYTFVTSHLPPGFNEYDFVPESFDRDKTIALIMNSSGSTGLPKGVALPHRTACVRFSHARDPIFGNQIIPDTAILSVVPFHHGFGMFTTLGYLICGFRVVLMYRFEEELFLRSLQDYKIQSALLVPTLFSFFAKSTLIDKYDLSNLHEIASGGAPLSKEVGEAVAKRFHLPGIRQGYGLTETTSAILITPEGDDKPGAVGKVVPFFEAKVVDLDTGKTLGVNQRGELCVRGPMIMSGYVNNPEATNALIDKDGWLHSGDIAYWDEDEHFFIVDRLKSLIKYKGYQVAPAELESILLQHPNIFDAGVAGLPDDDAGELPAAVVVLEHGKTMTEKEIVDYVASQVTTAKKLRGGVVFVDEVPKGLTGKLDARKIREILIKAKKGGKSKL
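Biochemical qHTS of compounds, final roughly 60 µM downward over six points, against 10 nM purified firefly luciferase using Km concentrations of substrates (10 uM D-luciferin, 10 uM ATP) in Tris acetate pH 7.5 buffer; luminescence output.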
Numbers without * were called inactive; ? = inconclusive; . = no result shown; [ ] = dose if it differs, or a comment. Calls come from the whole dose curve; as a rule, active = well fitted curve in the direction sought with a large enough effect; inconclusive = small, poorly fitted or top-dose-only effect, or another doubt; inactive = no such curve, though single readings can be large; an effect the other way counts as inactive or inconclusive. Potency is the fitted concentration of half-maximal effect.

SMILES	Luc counter	Rab9 prom act	SMN2 splice up	NPC1 prom act	FLuc modulator
CCOC(=O)c1c(S(=O)(=O)N2CCC(C(=O)Nc3ccc(C)cc3C)CC2)c(C)n(C)c1C	.	.	.	.	-2%
CCOc1ccc(-c2ccc(SCC(=O)NCC3CCCO3)nn2)cc1 (centres undefined)	-6%	3.2µM*	16µM*	?	5.4µM*
CCc1ccc(NC(=O)c2cc3sc(Cl)cc3n2C)cc1	.	.	13µM*	.	5.4µM*
CC(Oc1ccc(Cl)cc1Cl)C(=O)OCn1nnc2ccccc2c1=O (centres undefined)	-1%	1%	-6%	-4%	0%
COc1ccc(-n2c(C)cc(C(=O)NC3CCCCC3)c2C)cc1	-5%	3.5µM*	?	?	13µM*
CCc1cccc(NC(=O)Nc2ccc3c(c2)OCO3)c1	.	?	.	9%	?
COc1cc2c(cc1NC(=O)c1cccnc1)oc1ccccc12	-3%	?	?	?	15µM*
O=C(O)CC1S/C(=N\N=C/c2ccccc2)N(c2ccc(O)cc2)C1=O (centres undefined)	.	6%	.	1%	0%
CC(C)(C)c1csc(NC(=O)c2ccncc2)n1	-2%	-6%	-64%	-7%	?
O=C(NC1CCCCC1)c1n[nH]c2c1CCCCC2	.	0.089µM*	.	?	0.38µM*
O=C(COC(=O)c1cccc(N2C(=O)C3CC=CCC3C2=O)c1)c1ccccc1 (centres undefined)	.	2%	.	19%	2.4µM*
Cc1csc2nc(CSc3nc4ccccc4o3)cn12	-23%	?	13%	4µM*	21µM*
O=C(Nc1cccc(-c2nc3ccccc3[nH]2)c1)c1cccc(NC(=O)c2ccco2)c1	-6%	1%	-90%	19%	?
CCn1c(COc2ccc(OC)cc2)nc2ccccc21	-8%	?	1%	?	13µM*
COc1cccc(CC(=O)Nc2ccc(-c3nc4ccccc4s3)cc2)c1	.	.	.	.	6µM*
Cc1ccc(-c2nc(-c3cc4cccc(OCc5ccccc5F)c4oc3=O)no2)cc1	.	.	6%	.	-1%
Cc1nc(C#N)c(N/N=C/c2cccc(Cl)c2)o1	-7%	?	11µM*	?	4.8µM*
c1ccn2cc(-c3ccc4c(c3)OCO4)cc2c1	-19%	3.2µM*	13µM*	?	3.4µM*
O=C(O)c1cccc(N/N=C/c2cccs2)c1	-2%	?	0.14µM*	?	0.43µM*
COc1ccc(C(=O)N=c2sc3c(C)ccc(OC)c3n2C)cc1OC	.	1.8µM*	.	1.6µM*	2.7µM*
CCCCOC(=O)Nc1ccc(C(=O)OC)cc1	-3%	?	-2%	?	12µM*
CCOc1ccc(C(=O)Oc2c(Sc3ccccc3)c(C)nn2C(C)(C)C)cc1OCC	.	.	11%	.	0%
Cc1nc2ccc(NC(=O)Cc3ccsc3)cc2s1	1%	?	?	2.8µM*	12µM*
O=C(COc1ccccc1Cl)Nc1ccc2c(c1)OCCO2	-2%	1.6µM*	.	4µM*	4.8µM*
Cc1ccc(NCCC(=O)c2cccc([N+](=O)[O-])c2)c(C)c1	0%	0%	11%	1%	24µM*
SMILES	Luc counter	Rab9 prom act	SMN2 splice up	NPC1 prom act	FLuc modulator
Clc1ccc(CSc2nc3ncccc3[nH]2)cc1	.	.	13µM*	.	6µM*
COc1ccc(-c2ccc3c(N)c(C(=O)NC(C)C)sc3n2)cc1OC	.	12%	.	0%	17µM*
CCOc1cc(/C=N/NC(=O)c2cc(-c3cccc(OC)c3)n[nH]2)ccc1O	-1%	.	.	.	.
CC(=O)[C@]1(O)CC[C@@H]2[C@H]3C[C@@H](C)C4=CC(=O)CC[C@@]4(C)C3[C@@H](O)C[C@]21C (some centres undefined)	-5%[7.66 µM]	.	5%[9.22 µM]	.	.
N#CCCN1CCN(C(=S)c2ccc(-c3cc(Cl)ccc3Cl)o2)CC1	1%	1%	-17%	-2%	-16%
COc1ccc(-c2nc(Cn3c(SCc4ccc(C)cc4)nc4ccncc43)c(C)o2)cc1OC	-11%	?	16%	14%	1.7µM*
Cc1csc(NC(=O)c2ccncc2)n1	.	8%	.	-1%	?
CC1CCOC(c2coc3ccccc3c2=O)O1 (centres undefined)	?	?	10µM*	?	13µM*
O=C(CSc1nc2ccccc2[nH]1)Nc1ccccc1F	-2%	-4%	-7%	-1%	3%
CCc1noc(C)c1C(=O)NCCc1ccc(F)cc1	.	-2%	.	-1%	2%
O=C(CCCN1C(=O)/C(=C/c2cccs2)SC1=S)Nc1ccc(O)c(C(=O)O)c1	4%	-3%	.	-1%	?
Cc1ccccc1NC(=O)c1ccc2c(c1)C(=O)N(CC(C)C)C2=O	.	5%	.	-4%	-8%
O=C(Nc1ccccc1)N1CCN(C(=O)c2nsc3ccccc23)CC1	.	.	.	.	-6%
O=C(CCSc1ccc(Cl)cc1)c1ccco1	.	-2%[1.84 µM]	.	-2%	21µM*
CCOc1ccc2nc(SCC(=O)N3CCN(C(=O)c4ccco4)CC3)sc2c1	-3%	-6%	-14%	0%	17µM*
N/C(Cc1cccs1)=N\OC(=O)COc1ccccc1	-4%	2%	4%	-1%	-14%
CCOC(=O)c1cc(S(=O)(=O)Nc2cc(F)ccc2C)[nH]n1	.	.	.	.	-6%
COc1ccccc1/C=C/C=N/n1c(-c2ccccc2)n[nH]c1=S	.	13%	.	2%	15µM*
O=C1CC(=Nc2ccccc2)NN1c1ccccc1	2%	1%	-2%	-1%	17µM*
Cc1ccc(-c2nc(N/N=C/c3ccccc3[N+](=O)[O-])c3ccccc3n2)cc1	-29%	3.5µM*	?	1.6µM*	0.76µM*
Cc1nc2ccc3nc(NC(=O)C4COc5ccccc5O4)sc3c2s1 (centres undefined)	2%	-4%	5%	-1%	-1%
NC(=O)SCC(=O)Nc1ccc2ncccc2c1	-3%[7.66 µM]	.	-7%[9.22 µM]	.	.
CCc1nnc(NS(=O)(=O)c2ccc(N/C=C\C(=O)c3ccc(C)cc3)cc2)s1	-3%	-7%	23%	0%	19µM*
CC(=O)Nc1cccc(-c2nc3ccccc3o2)c1	.	30%	.	28%	19µM*
COc1ccc(-c2cc3ccc(OC)cc3cn2)cc1	.	0.32µM*	.	0.28µM*	0.19µM*
C=CCn1c(C)cc(C(=O)COC(=O)C2CC(=O)N(CCc3ccc(OC)c(OC)c3)C2)c1C (centres undefined)	.	9%	.	10%	-3%
O=C(c1ccc2nc(N3CCOCC3)sc2c1)N1CCN(C(=O)c2ccco2)CC1	1%	2%	-7%	-1%	4%
O=C(O)c1ccccc1C(=O)c1ccc(N2CCCC2)c([N+](=O)[O-])c1	3%	24%	-2%	10%	24µM*
Cc1c(NC(=O)C(C)OC(=O)c2cc(-c3cccc4ccccc34)nc3ccccc23)c(=O)n(-c2ccccc2)n1C (centres undefined)	1%	-4%	-14%	0%	-16%
